# Source: PubChem BioAssay (NCATS)
# Where “and” joins values, the source holds several entries; their conditions need not be identical. Identical values can stand only once. Inconclusive results are not listed. Entries that show only a call come without a potency. More than one record can exist for a structure, and the calls need not agree. Calls of active or inactive are those of the source. Unless noted, calls follow the shape of the dose curve; as a rule, active = well fitted curve in the direction sought with a large enough effect; inconclusive = small, poorly fitted or top-dose-only effect, or another doubt; inactive = no such curve, though single readings can be large; an effect the other way counts as inactive or inconclusive.
# Key:
# [1] = Quantitative high throughput screen for delayed death inhibitors of the malarial parasite plastid, 48 hour incubation (AID 488752); also: nearly all actives have a fitted effect of over 65% in size; also: potency is read from the fitted curve at half-maximal effect
# Procedure, shortened: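 One-generation (48 h) growth assay: a decrease in luciferase signal from an integrated reporter in P. falciparum-infected red cells (0.1% parasitemia, 2% hematocrit) after compound exposure at 37 C indicates parasite inhibition.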
# [2] = biological target: Voltage-gated inwardly rectifying potassium channel KCNH2 (Homo sapiens) (UniProt Q12809); test: qHTS Assay for Small Molecule Inhibitors of the Human hERG Channel Activity (AID 588834);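 also: lower thallium flux fluorescence means stronger hERG block; nearly all actives have a fitted effect of over 50% in size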; also: potency is read from the fitted curve at half-maximal effect; as to activity change, negative = inhibition: top concentration of the series differs between compounds
# Procedure, shortened: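 Thallium serves as surrogate for K+ influx through BacMam-delivered hERG in U2OS cells. Compounds are added for about 10 minutes after dye loading; stimulation buffer then starts flux, monitored kinetically on FDSS.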
# [3] = biological target: DNA dC->dU-editing enzyme APOBEC-3G (Homo sapiens) (UniProt Q9HC16); test: qHTS for inhibitors of Vif-A3G interactions: Validation (AID 588379)
# Procedure, shortened: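 Yellow fluorescence (Ex 488, Em 500-530) of Vif-coexpressing HeLa A3G-eYFP cells, scanned by Acumen cytometer, reports blocked A3G degradation. Cells plated at 700/well overnight at 37 deg C before compound addition, then a further overnight compound incubation at 37 deg C.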
# [4] = biological target: Rap guanine nucleotide exchange factor 4 (Homo sapiens) (UniProt Q8WZA2); test: Confirmatory qHTS for agonist of cAMP-regulated guanine nucleotide exchange factor 4 (EPAC2) (AID 1645884);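 also: nucleotide exchange releases bodipy-GDP from Rap1 and this lowers its fluorescence; nearly all actives have a fitted effect of over 65% in size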
# [5] = biological target: Rap guanine nucleotide exchange factor 4 (Homo sapiens) (UniProt Q8WZA2); test: Confirmatory qHTS for antagonist of cAMP-regulated guanine nucleotide exchange factor 4 (EPAC2) (AID 1645885); also: nearly all actives have a fitted effect of over 25% in size; also: potency is read from the fitted curve at half-maximal effect
# [6] = Cell Viability - Jurkat (AID 426;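 active = dose-dependent loss of cell ATP signal giving a full or clear fitted curve, ranked by lower potency value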;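 also: potency is read from the fitted curve at half-maximal effect; cells exposed to compound for 40 hours at 37 °C before ATP read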); conditions: qHTS
# Procedure, shortened: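 Cytotoxicity taken as drop in cellular ATP (CellTiter-Glo luminescence, 20 min room temperature) after 40 hr, 37C treatment of 5000 Jurkat Clone E6-1 cells per well; concentration-response fitted with Hill equation for AC50.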
# [7] = Cell Viability - MRC5 (AID 434; calls by dose curve;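 also: potency is read from the fitted curve at half-maximal effect; cells exposed to compound for 40 hours at 37 °C; potency reflects cytotoxicity seen as loss of intracellular ATP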); conditions: MRC5 lung fibroblast viability, qHTS
# Procedure, shortened: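 AC50 values come from Hill-equation fits of intracellular ATP loss, measured by CellTiter-Glo luminescence. Normal lung fibroblasts (MRC5) had 40 hr compound treatment at 37 C, normalized between DMSO and 100 uM tamoxifen.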
# [8] = MultiTox-Fluor Cytotoxicity Assay - LYMP1-001 - Dead Cells (AID 946); also: potency is read from the fitted curve at half-maximal effect
# Procedure, shortened: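 AC50 from Hill fit of concentration-response; data normalized to DMSO (basal) and 15 uM tetraoctylammonium bromide (100%). LYMP1-001 lymphoblastoid cells, 2500/well, 16 hr compound at 37 C; dead-cell protease fluorescence, Ex/Em 485/520.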
# [9] = Cell Viability - LYMP1-002 - Assay at 16 hr (AID 948)
# Procedure, shortened: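 LYMP1-002 human lymphoblastoid cells, 2500/well, were treated with compounds for 16 hr at 37 C in complete medium. Viability was read as intracellular ATP by CellTiter-Glo luminescence, and AC50 was derived from a Hill fit to concentration-response data.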
# [10] = MultiTox-Fluor Cytotoxicity Assay - LYMP1-002 - Dead Cells (AID 960); also: nearly all actives have a fitted effect of over 60% in size; also: potency is read from the fitted curve at half-maximal effect
# Procedure, shortened: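 Dead-cell fluorescence (Ex/Em 485/520) after 16 h compound exposure at 37 C of LYMP1-002 lymphoblastoid cells in complete medium; AC50 by Hill equation, with data scaled between DMSO and 15 uM tetraoctylammonium bromide.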
# [11] = MultiTox-Fluor Cytotoxicity Assay - LYMP1-003 - Live Cells (AID 962);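 also: cells exposed to compound for 16 hours at 37 °C; cytotoxic hits lower the live-cell protease signal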
# Procedure, shortened: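 Live-cell protease activity (GF-AFC substrate, 405/510 nm, 60 min at room temperature) after 16 h, 37 C compound exposure of human lymphoblastoid LYMP1-003 cells; concentration-response fitted to the Hill equation for AC50.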
# [12] = Cell Viability - LYMP1-003 - Assay at 24 hr (AID 963)
# Procedure, shortened: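 Concentration-response qHTS: ATP loss measured by CellTiter-Glo luminescence after 24 h compound exposure at 37 C. Cells were LYMP1-003 human lymphoblastoid, 2500 per well. AC50 derived via standard Hill equation modeling.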
# [13] = Cell Viability - LYMP2-002 (AID 977); also: series mostly up to about 92 µM
# Procedure, shortened: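 Human lymphoblastoid cells (2500/well) in complete medium were preincubated 5 hr at 37 C, then exposed to compounds for 24 hr at 37 C. Intracellular ATP was read by CellTiter-Glo luminescence; AC50 came from Hill-equation concentration-response fits.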
# [14] = biological target: Glucocorticoid receptor (Homo sapiens) (UniProt P04150); test: qHTS assay for small molecule antagonists of glucocorticoid receptor signaling (AID 588533; active = well fitted inhibition curve with a large enough effect in the signal ratio, with a control signal flat, not every such curve was filed as active; the % refers to the signal ratio;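 also: cells stimulated with 2 nM dexamethasone as agonist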)
# Procedure, shortened: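 Antagonist-mode qHTS: compound titrations added to GRE-bla HeLa cells, then dexamethasone 2 nM final; 18 h, 37 C. CCF4 FRET fluorescence normalized to dexamethasone and DMSO; IC50 from Hill fit.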
# [15] = biological target: Peroxisome proliferator-activated receptor gamma (Homo sapiens) (UniProt P37231); test: qHTS assay for small molecule agonists of peroxisome proliferator-activated receptor gamma signaling (AID 588536; active = well fitted curve in the direction sought with a large enough effect in the signal ratio, with a control signal flat, not every such curve was filed as active; the % refers to the signal ratio)
# Procedure, shortened: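 Compound treatment: 16 h, 37 C, HEK293 GeneBLAzer cells. Detection: CCF4, 2 h RT. Values: Hill-fit EC50, efficacy as % of 2 uM rosiglitazone.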
# [16] = qHTS assay for small molecule agonists of retinoid X receptor alpha signaling (AID 588544; calls by dose curve); conditions: HEK293T RXRa-UAS-bla, beta-lactamase reporter, 18 h; 530 nm emission
# [17] = biological target: Retinoic acid receptor RXR-alpha (Homo sapiens) (UniProt P19793); test: as above
# [18] = qHTS assay for small molecule disruptors of the mitochondrial membrane potential - 1 hr assay (AID 651754; calls by dose curve; also: nearly all actives have a fitted effect of over 35% in size)
# Procedure, shortened: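 Mitochondrial potential in living HepG2 cells after 1 hr compound treatment at 37C was read with Mito-MPS dye added for a further 30 min. Red aggregate and green monomer fluorescence were measured; loss of potential leaves dye as cytoplasmic monomers.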
# [19] = qHTS assay for small molecule disruptors of the mitochondrial membrane potential - 5 hr assay (AID 651755; calls by dose curve; also: nearly all actives have a fitted effect of over 40% in size)
# Procedure, shortened: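 Membrane-potential dye readout: red aggregate (540 ex/590 em) versus green monomer (490 ex/535 em) fluorescence after 30 min dye loading, following 5 hr compound exposure at 37C of overnight-plated HepG2 cells.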
# [20] = qHTS assay for environmental chemicals that activate the Aryl hydrocarbon Receptor (AhR) signaling pathway (AID 651777); conditions: 1A2-DRE human hepatoma cells, luciferase, 24 h; activation: stronger effect = higher value; also: nearly all actives have a fitted effect of over 15% in size; also: potency is read from the fitted curve at half-maximal effect
# Procedure, shortened: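 Induction of CYP1A2 transcription through AhR is detected by luciferase in 1A2-DRE hepatoma cells. Compounds or DMSO act for 24 hr at 37 C before a 30 min One-Glo step at room temperature.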
# Peroxisome proliferator-activated receptor gamma (Homo sapiens), sequence (P37231 whole entry, looked up): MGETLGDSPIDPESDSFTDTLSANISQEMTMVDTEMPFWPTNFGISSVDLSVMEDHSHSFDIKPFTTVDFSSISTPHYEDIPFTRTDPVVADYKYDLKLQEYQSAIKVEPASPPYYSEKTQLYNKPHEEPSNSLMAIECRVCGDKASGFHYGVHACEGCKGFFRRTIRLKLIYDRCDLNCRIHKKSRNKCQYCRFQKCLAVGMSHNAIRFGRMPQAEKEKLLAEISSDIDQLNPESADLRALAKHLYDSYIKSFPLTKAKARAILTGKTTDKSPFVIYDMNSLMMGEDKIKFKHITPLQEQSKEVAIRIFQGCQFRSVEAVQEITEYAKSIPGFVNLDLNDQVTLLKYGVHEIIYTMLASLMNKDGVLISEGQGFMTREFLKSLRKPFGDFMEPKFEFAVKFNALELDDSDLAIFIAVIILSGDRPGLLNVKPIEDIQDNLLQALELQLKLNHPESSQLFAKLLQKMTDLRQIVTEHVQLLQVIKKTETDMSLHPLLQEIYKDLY
# Retinoic acid receptor RXR-alpha (Homo sapiens), sequence (P19793 whole entry, looked up): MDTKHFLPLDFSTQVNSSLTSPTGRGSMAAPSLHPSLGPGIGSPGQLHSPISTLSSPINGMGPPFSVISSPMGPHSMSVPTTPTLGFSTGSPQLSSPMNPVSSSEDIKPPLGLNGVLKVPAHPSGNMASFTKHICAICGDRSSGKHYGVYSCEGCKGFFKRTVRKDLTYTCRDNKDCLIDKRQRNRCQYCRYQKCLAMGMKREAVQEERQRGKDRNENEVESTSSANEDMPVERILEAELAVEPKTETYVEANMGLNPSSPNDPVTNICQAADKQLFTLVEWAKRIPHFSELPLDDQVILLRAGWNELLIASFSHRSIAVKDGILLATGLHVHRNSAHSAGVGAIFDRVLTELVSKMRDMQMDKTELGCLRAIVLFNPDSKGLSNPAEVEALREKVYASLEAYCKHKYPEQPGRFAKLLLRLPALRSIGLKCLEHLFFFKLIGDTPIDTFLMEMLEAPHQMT
# Rap guanine nucleotide exchange factor 4 (Homo sapiens), sequence (Q8WZA2 whole entry, looked up): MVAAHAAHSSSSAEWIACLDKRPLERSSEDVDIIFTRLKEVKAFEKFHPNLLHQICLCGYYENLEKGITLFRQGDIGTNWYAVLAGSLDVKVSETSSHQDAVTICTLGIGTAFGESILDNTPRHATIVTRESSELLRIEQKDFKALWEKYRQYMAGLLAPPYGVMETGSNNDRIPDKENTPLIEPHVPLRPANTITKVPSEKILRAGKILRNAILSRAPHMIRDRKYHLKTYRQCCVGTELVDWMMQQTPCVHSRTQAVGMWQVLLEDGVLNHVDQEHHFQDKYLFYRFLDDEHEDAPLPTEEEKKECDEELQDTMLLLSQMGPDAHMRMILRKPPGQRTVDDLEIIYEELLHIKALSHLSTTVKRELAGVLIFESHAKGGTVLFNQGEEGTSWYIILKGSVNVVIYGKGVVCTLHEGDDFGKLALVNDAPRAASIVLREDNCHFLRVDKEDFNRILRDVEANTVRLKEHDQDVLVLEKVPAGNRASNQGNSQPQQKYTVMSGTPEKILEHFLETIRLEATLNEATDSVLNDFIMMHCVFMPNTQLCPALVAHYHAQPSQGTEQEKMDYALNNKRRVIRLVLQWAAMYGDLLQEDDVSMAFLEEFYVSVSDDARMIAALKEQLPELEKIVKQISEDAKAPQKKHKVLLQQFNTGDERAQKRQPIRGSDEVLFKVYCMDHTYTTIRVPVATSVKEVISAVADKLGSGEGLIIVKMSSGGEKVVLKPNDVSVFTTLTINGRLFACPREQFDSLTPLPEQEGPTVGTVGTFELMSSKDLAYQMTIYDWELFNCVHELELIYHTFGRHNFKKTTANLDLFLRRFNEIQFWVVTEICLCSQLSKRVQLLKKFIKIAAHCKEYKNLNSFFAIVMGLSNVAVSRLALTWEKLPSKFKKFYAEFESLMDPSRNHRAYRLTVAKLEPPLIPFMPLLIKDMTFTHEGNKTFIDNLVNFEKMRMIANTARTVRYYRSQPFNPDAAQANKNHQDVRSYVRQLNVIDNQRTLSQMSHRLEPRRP
# DNA dC->dU-editing enzyme APOBEC-3G (Homo sapiens), sequence (Q9HC16 whole entry, looked up): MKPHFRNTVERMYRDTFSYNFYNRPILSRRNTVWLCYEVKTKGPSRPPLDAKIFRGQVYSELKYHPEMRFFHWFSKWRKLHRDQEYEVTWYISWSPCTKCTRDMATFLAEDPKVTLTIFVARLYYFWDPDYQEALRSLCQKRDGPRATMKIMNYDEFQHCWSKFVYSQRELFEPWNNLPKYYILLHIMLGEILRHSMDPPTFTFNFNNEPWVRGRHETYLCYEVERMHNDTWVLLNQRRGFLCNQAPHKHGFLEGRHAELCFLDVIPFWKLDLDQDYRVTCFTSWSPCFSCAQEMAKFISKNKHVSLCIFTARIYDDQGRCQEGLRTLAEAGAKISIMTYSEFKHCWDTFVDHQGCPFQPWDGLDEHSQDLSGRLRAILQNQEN
# Voltage-gated inwardly rectifying potassium channel KCNH2 (Homo sapiens), sequence (Q12809 whole entry, looked up): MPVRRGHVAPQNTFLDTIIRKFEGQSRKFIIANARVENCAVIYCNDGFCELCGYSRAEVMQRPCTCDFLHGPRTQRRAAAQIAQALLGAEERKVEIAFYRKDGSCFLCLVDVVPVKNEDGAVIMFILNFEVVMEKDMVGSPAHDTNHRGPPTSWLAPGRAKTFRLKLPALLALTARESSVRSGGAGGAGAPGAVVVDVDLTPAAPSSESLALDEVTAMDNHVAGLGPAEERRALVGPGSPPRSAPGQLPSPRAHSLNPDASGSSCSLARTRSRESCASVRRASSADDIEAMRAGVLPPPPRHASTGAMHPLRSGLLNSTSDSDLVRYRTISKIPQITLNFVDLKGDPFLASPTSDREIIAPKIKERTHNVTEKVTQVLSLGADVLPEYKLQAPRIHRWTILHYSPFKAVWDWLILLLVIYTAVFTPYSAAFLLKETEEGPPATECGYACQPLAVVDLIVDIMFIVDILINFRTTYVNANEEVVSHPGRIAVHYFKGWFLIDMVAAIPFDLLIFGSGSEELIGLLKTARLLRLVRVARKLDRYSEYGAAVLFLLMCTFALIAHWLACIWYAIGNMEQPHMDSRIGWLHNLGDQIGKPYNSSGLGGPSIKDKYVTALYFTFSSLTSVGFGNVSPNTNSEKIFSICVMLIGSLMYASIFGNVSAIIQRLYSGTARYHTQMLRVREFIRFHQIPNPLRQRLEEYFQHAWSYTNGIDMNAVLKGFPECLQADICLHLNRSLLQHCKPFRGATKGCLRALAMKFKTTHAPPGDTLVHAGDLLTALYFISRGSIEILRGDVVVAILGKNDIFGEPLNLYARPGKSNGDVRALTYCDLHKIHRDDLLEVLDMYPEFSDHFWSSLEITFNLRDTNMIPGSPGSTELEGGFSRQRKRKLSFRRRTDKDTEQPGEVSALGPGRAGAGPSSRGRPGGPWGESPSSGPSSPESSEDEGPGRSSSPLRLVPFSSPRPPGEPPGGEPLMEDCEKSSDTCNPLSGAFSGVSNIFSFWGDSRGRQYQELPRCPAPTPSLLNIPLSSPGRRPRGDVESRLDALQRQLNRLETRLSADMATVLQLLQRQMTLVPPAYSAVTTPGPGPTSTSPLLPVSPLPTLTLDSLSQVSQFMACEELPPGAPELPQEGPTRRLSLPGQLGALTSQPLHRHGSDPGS
# Glucocorticoid receptor (Homo sapiens), sequence (P04150 whole entry, looked up): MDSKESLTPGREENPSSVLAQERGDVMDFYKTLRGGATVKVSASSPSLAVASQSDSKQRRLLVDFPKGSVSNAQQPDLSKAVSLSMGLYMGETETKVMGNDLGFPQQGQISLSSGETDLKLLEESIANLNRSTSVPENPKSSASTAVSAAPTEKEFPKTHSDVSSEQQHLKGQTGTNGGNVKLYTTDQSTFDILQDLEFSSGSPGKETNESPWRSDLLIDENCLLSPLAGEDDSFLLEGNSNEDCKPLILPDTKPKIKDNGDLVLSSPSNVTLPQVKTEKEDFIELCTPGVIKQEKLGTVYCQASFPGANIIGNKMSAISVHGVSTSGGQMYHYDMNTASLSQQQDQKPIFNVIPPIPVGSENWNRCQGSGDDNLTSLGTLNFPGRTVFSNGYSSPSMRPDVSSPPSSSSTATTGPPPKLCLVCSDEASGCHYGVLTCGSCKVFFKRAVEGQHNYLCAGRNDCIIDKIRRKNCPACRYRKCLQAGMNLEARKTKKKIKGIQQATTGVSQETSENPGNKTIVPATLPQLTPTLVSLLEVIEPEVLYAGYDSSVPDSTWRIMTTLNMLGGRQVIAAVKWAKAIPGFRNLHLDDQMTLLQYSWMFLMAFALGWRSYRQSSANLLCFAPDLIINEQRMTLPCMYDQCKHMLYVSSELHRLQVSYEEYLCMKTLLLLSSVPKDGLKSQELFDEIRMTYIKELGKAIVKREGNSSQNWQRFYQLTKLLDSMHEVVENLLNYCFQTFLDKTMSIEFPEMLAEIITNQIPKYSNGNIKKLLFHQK
structure (smiles),measurement,setting,value
CCc1c(C(=O)OC)ncc2[nH]c3cc(OC)c(OC)cc3c12,Potency,[1],inactive
same,Potency,[2],inactive
O=C(O)C1=CCCN(CCOC(c2ccc(C(F)(F)F)cc2)c2ccc(C(F)(F)F)cc2)C1,outcome,[3],inactive
CCCN1CCc2cc(O)cc3c2C1Cc1ccc(O)c(O)c1-3 (stereo not given),Potency,[1],8.28 µM (active)
same,Potency,[2],7.08 µM (active)
O=C1c2ccccc2-c2cccc3cccc1c23,Potency,[4],inactive
same,Potency,[5],inactive
CC1=NCCc2c1[nH]c1cc(O)ccc21,Potency,[5],inactive
COc1cc2c(cc1-c1cc3cc4ccoc4cc3oc1=O)OCO2,Potency,[4],inactive
same,Potency,[5],0.987 µM (active)
CCCN1CCc2cccc3c2C1Cc1ccc(O)c(O)c1-3 (stereo not given),Potency,[1],1.85 µM (active)
CNC(=O)O/N=C/C(C)(C)SC,Potency,[6],> 92 µM (inactive)
same,Potency,[7],> 92 µM (inactive)
same,Potency,[8],inactive
same,Potency,[9],inactive
same,Potency,[10],inactive
same,Potency,[11],inactive
same,Potency,[12],inactive
same,Potency,[13],inactive
same,Potency,[14],inactive
same,outcome,[15],inactive
same,max response,[16],-12.4% and 19.1% and 1.84%
same,Potency,[17],inactive
same,Potency,[2],inactive
same,Potency,[18],inactive
same,Potency,[19],inactive
same,Potency,[20],39.8 µM (active)
same,activation,[20],-0.995% (inactive) and 0.0962% (inactive)
CC(=O)OC1CC2C(C)(C)C(=O)C=C[C@]2(C)C2CC[C@]3(C)C(=CC(=O)OC3c3ccoc3)[C@]12C (stereo not given in full),Potency,[4],inactive
O=C1C=CC(=O)c2c(O)cccc21,Potency,[4],inactive
same,Potency,[5],inactive
CC(C)[C@@]1(NC(=O)[C@@H]2C[C@@H]3c4cccc5[nH]cc(c45)C[C@H]3N(C)C2)O[C@@]2(O)C3CCCN3C(=O)[C@H](Cc3ccccc3)N2C1=O (stereo not given in full),Potency,[1],1.65 µM (active)
COc1cc2c(cc1O)CC1c3c(cc(O)c(OC)c3-2)CCN1C (stereo not given),outcome,[3],inactive
Cc1nnc2ccc(-c3cccc(C(F)(F)F)c3)nn12,outcome,[3],inactive
C[C@]12CC[C@H](O)CC1=CCC1C2CC[C@]2(C)C(=O)CC[C@@H]12 (stereo not given in full),Potency,[1],inactive
same,outcome,[3],inactive
C=CCc1ccc2c(c1)OCO2,Potency,[6],> 92 µM (inactive)
same,Potency,[7],> 92 µM (inactive)
same,Potency,[8],inactive
same,Potency,[9],inactive
same,Potency,[10],inactive
same,Potency,[11],inactive
same,Potency,[12],inactive
same,Potency,[13],inactive
same,Potency,[14],inactive
same,outcome,[15],inactive
same,max response,[16],1.6%
same,Potency,[17],inactive
O=C(OC1CCN(CCCl)CC1)C(c1ccccc1)c1ccccc1,Potency,[2],inactive
same,activation,[4],"6.37% [at 17.1 µM, percent relative to cAMP agonist control] (inactive)"
same,"activity change, negative = inhibition",[5],-6.11% [at 12.7 µM] (inactive)
c1ccc(N=Nc2ccccc2)cc1,Potency,[6],47.9 µM (active)
same,Potency,[8],inactive
same,Potency,[9],inactive
same,Potency,[10],inactive
same,Potency,[11],inactive
same,Potency,[12],inactive
same,Potency,[13],inactive
same,Potency,[14],inactive
same,outcome,[15],inactive
same,max response,[16],8.95% and -1.18%
same,Potency,[17],inactive
same,Potency,[2],inactive
same,Potency,[18],inactive
same,Potency,[19],inactive
ClC1=C(Cl)C2(Cl)C3C(Cl)C=CC3C1(Cl)C2(Cl)Cl (stereo not given),Potency,[7],> 92 µM (inactive)
same,Potency,[8],50.1 µM (active)
same,Potency,[14],inactive
same,Potency,[18],inactive
same,Potency,[19],inactive
same,activation,[20],-0.719% (inactive)
CCOCN(C(=O)CCl)c1c(C)cccc1CC,Potency,[6],32 µM (active)
same,Potency,[9],inactive
same,Potency,[11],inactive
same,Potency,[12],inactive
same,Potency,[13],inactive
same,Potency,[18],inactive
same,Potency,[19],inactive
same,activation,[20],-0.995% (inactive) and 0.961% (inactive)
C/C=C/c1ccc2c(c1)OCO2,Potency,[6],> 92 µM (inactive)
same,Potency,[7],> 92 µM (inactive)
same,Potency,[8],inactive
same,Potency,[9],inactive
same,Potency,[10],inactive
same,Potency,[11],inactive
same,Potency,[12],inactive
same,Potency,[13],inactive
same,outcome,[3],inactive
same,outcome,[15],inactive
same,max response,[16],-11.2%
same,Potency,[17],inactive
O=S1OCC2C(CO1)C1(Cl)C(Cl)=C(Cl)C2(Cl)C1(Cl)Cl (stereo not given),Potency,[10],25.1 µM (active)
same,max response,[16],-15.4%
same,Potency,[17],inactive
ClC1=C(Cl)C2(Cl)C3C4C=CC(C4)C3C1(Cl)C2(Cl)Cl (stereo not given),Potency,[7],> 92 µM (inactive)
same,Potency,[14],inactive
same,outcome,[15],inactive
same,Potency,[18],inactive
same,Potency,[19],inactive
same,activation,[20],0.192% (inactive)
